Reference: the supplement of paper PMC6555819

Key:
Test in all cases: PBM binding z-score (relative to random genomic background probes); higher = stronger binding; sequences stand for … in GC…GCGATTGACAGCGTAGAATGAAGG
[1] = test system: PPARg:RXRa DBDmut IVT, anti-RXR (DBD mutation: RXRa K156A/R161A, NR concentration 270 nM, RXRa partner concentration 90 nM)
Procedure, shortened: (§1)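 Random background probes are the reference for binding z-scores. These scores derive from regression-normalized fluorescence on custom Agilent 4×180K protein-binding microarrays incubated 1 h with ligand-free nuclear receptor dimers. Binding was detected with antibodies against each partner (one per run).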

[2] = test system: PPARg:RXRa IVT, anti-PPARg (NR concentration 270 nM, RXRa partner concentration 90 nM)
Procedure, shortened: as §1

[3] = test system: PPARg DBDmut:RXRa IVT, anti-PPARg (DBD mutation: PPARg1 K132A/R137A, NR concentration 270 nM, RXRa partner concentration 90 nM)
Procedure, shortened: as §1

[4] = test system: PPARg DBDmut IVT, anti-PPARg (DBD mutation: PPARg1 K132A/R137A, NR concentration 270 nM)
Procedure, shortened: as §1

[5] = test system: PPARg homodimer (NR concentration 180 nM)
Procedure, shortened: as §1

[6] = test system: PXR:RXRa (NR concentration 270 nM, RXRa partner concentration 90 nM)
Procedure, shortened: as §1

[7] = test system: PXR homodimer (NR concentration 270 nM)
Procedure, shortened: as §1

[8] = test system: RARa:RXR (NR concentration 270 nM, RXRa partner concentration 90 nM)
Procedure, shortened: as §1

[9] = test system: RARa homodimer (NR concentration 270 nM)
Procedure, shortened: as §1

[10] = test system: RARb:RXRa (NR concentration 270 nM, RXRa partner concentration 90 nM)
Procedure, shortened: as §1

[11] = test system: RARb homodimer (NR concentration 270 nM)
Procedure, shortened: as §1

[12] = test system: RARg:RXRa (NR concentration 270 nM, RXRa partner concentration 90 nM)
Procedure, shortened: as §1

[13] = test system: RARg homodimer (NR concentration 270 nM)
Procedure, shortened: as §1

[14] = test system: RXRa DBDmut IVT, anti-RXR (DBD mutation: RXRa K156A/R161A, NR concentration 90 nM)
Procedure, shortened: as §1

[15] = test system: RXRa homodimer (NR concentration 180 nM)
Procedure, shortened: as §1

[16] = test system: THRa:RXRa (NR concentration 90 nM, RXRa partner concentration 90 nM)
Procedure, shortened: as §1

[17] = test system: THRa homodimer (NR concentration 90 nM)
Procedure, shortened: as §1

[18] = test system: VDR homodimer (NR concentration 270 nM)
Procedure, shortened: as §1

Sequence | PBM binding z-score [1] | PBM binding z-score [2] | PBM binding z-score [3] | PBM binding z-score [4] | PBM binding z-score [5] | PBM binding z-score [6] | PBM binding z-score [7] | PBM binding z-score [8] | PBM binding z-score [9] | PBM binding z-score [10] | PBM binding z-score [11] | PBM binding z-score [12] | PBM binding z-score [13] | PBM binding z-score [14] | PBM binding z-score [15] | PBM binding z-score [16] | PBM binding z-score [17] | PBM binding z-score [18]
CCTAGCAGGCCAATCTGGGTCCCTCAAGGCTTGA | 1.13 | 0.925 | -1.33 | -1.81 | -1.12 | -0.641 | -0.809 | -0.522 | -0.809 | 0.0212 | -0.121 | -0.601 | -0.841 | -0.491 | -0.782 | 0.746 | -0.658 | -0.612
ACCTCTAGGTAAAGATAGTTCAGTGAATGCAAAT | 2.21 | 1.04 | -0.152 | 0.355 | -0.326 | 0.747 | 0.128 | 0.271 | -0.309 | 0.426 | 0.723 | 0.4 | 0.505 | 0.0276 | 0.0359 | 0.533 | -0.346 | 0.268
AATACAGGGTCACTAGGCCAGCGTAGGTACGAAT | 4.14 | 5.63 | 1.74 | 1 | 1.64 | 3.02 | 0.293 | 3.54 | 0.674 | 4.17 | 3.58 | 5.12 | 4.78 | 2.81 | 5.29 | 3.48 | 1.43 | 2.28
ATCTCTAGGTAACAAGTTCTGTGAAAGAGAGGAC | 3.07 | 2.91 | 1.35 | 1.11 | 0.9 | 0.15 | 0.424 | 0.67 | 0.681 | 0.332 | 0.522 | 0.565 | 0.579 | 0.302 | 0.105 | 1.12 | 0.878 | 0.424
CCTACTGGGCCATCAGGTCAATGATATCAACGTT | 4.61 | 5.43 | 0.416 | 0.266 | 1.14 | 1.16 | 0.0872 | 1.6 | -0.0644 | 2.19 | 2.67 | 2.1 | 2.2 | -0.0866 | 1.31 | 3.17 | 2.24 | 0.718
CTACCAAGGTGAACAAGGTCGTTAATTACTATTC | 2.2 | 2.78 | 0.73 | 0.27 | 1.17 | 2.76 | 1.14 | 2.57 | 0.262 | 2.11 | 2.04 | 1.86 | 1.55 | 1.48 | 1.91 | 3.19 | 1.99 | 2.64
CCGACTGGGGCATAAGGTTACCTTAAGCCAGCCC | 2.68 | 3.27 | -0.344 | -1.61 | 0.545 | 0.197 | -0.44 | 1.22 | -0.764 | 1.49 | 1.66 | 1.26 | 0.711 | -0.657 | 0.903 | 2.3 | 2.31 | -0.441
TCATATAGGTAAAGGTGACAGTCGAACGATATGA | 4.04 | 4.07 | 1.74 | 1.19 | 0.889 | 0.897 | 0.245 | 1.44 | 0.76 | 1.9 | 1.42 | 1.61 | 1.5 | 0.827 | 2.06 | 1.38 | -0.0654 | -0.0372
CAAACTAGGTCACGAAAGGTCGAAGTCGAATGAC | 8.79 | 9.21 | 6.19 | 3.15 | 3.9 | 5.95 | 1 | 5.45 | 1.66 | 4.86 | 5 | 6.14 | 6.69 | 2.17 | 5.66 | 4.65 | 1.9 | 2.3
CTCGAAAGGTCGTGCTCAGGAGAGTATACCAAAC | 0.885 | 1.49 | 0.0921 | 0.34 | 0.909 | 2.6 | 0.45 | 3.47 | 0.362 | 3.87 | 2.52 | 4.36 | 4.09 | 1.88 | 5.03 | 2.64 | 0.423 | 1.36
TAGCCTAGGTCATTGGCCCAGTATAGTACGCATC | 1.34 | 3.13 | 0.481 | -0.598 | 1.5 | 1.71 | -0.0601 | 2.29 | -0.585 | 3.67 | 2.57 | 3.61 | 4.14 | 1.51 | 2.56 | 2.76 | 0.907 | 0.973
ATCTCTAGGTAACAAGTTCAGTGACAGAGAGGAC | 3.59 | 3.2 | 1.48 | 1.17 | 1.56 | 1.61 | 1.61 | 1.11 | 1.47 | 1.81 | 1.97 | 1.58 | 1.52 | 0.868 | 0.971 | 1.49 | 1.14 | 2.97
TCTAGTTGGTCACGGAGGTCACACTCGACGGGTA | 2.74 | 4.57 | 1.32 | 0.684 | 2.95 | 4.31 | 1.37 | 4.2 | 1.39 | 3.91 | 4.42 | 4.61 | 4.99 | 1.2 | 4.54 | 3.59 | 2.56 | 2.99
CTGCCTAGGTCAGGGCCAGTATAGGAGGAACGTT | 1 | 1.46 | -0.75 | -0.806 | 0.559 | 0.208 | -0.739 | 0.901 | -0.655 | 3.38 | 2.43 | 2.85 | 3.61 | -0.445 | 1.25 | 1.88 | 0.182 | -0.173
CGAACGAGAGCATGAGTTGATAGCAAATGCCGAT | -0.221 | -0.445 | 0.0684 | -0.174 | -0.221 | -0.273 | -0.148 | -0.442 | -0.33 | -0.53 | -0.657 | -0.0472 | 0.132 | 0.193 | -0.065 | -0.724 | -1.07 | 0.244
